PubChem BioAssay (NCI)
About 83,000 compounds went through this panel and 20% of them were active in at least one assay; those are over-represented in the sample as a whole.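 In brief: 96-well plates, 48 h treatment, single concentration, percent growth endpoint.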 A number with no mark means an inactive call. The source made the active and inactive calls. How the source made its calls: active means growth percent below 10; inactive means the rest.

Legend:
Assay in all cases: NCI-60 one-dose screen, 48 h (100 = growth as untreated, 0 = no growth, -100 = all killed)
Details in all cases: 10 µM unless noted
BT-549 breast = system: BT-549 breast
MDA-MB-435 melanoma = system: MDA-MB-435 melanoma
SW-620 colon = system: SW-620 colon
MCF7 breast = system: MCF7 breast
HCT-116 colon = system: HCT-116 colon
KM12 colon = system: KM12 colon

Compound	growth (BT-549 breast)	growth (MDA-MB-435 melanoma)	growth (SW-620 colon)	growth (MCF7 breast)	growth (HCT-116 colon)	growth (KM12 colon)
N#Cc1c2ccccc2c2n1-c1ccccc1OC(c1ccccc1)C2=O (stereo unspecified)	9.32% (active)	24.1%	56.9%	72.4%	11.3%	16%
COc1cc(/C=C/C(=O)c2c(-c3ccc(F)cc3)nc3sc(C)nn23)cc(OC)c1OC	12%	11.9%	19.2%	14.3%	14.7%	21.8%
CCCc1cc(=O)n2c(C(=O)Nc3ccccc3OC)c(C(=O)Nc3ccc(F)cc3)sc2n1	-14.2% [30 µM] (active)	65.8% [30 µM]	64.1% [30 µM]	52.7% [30 µM]	27.2% [30 µM]	76.6% [30 µM]
CCS(=O)(=O)OCCCl	89.6%	106%	108%	102%	107%	115%
CCCCn1c(Cc2ccc(Cl)cc2)nc2cc(OC)c(OC)cc2c1=O	38%	74.1%	95.6%	86.5%	52.5%	76.1%
c1ccc(-c2nn[nH]n2)c(-c2ccc(CN3CCN(c4nsc5ccccc45)CC3)cc2)c1	106%	92.2%	88.7%	85.6%	76.9%	101%
O=C(/C=C/c1ccc(Cl)cc1)c1ccccc1	104%	97%	89.3%	24.1%	54%	77.1%
NC(=O)NN=C(C1CC1)C1CC1	106%	105%	98.6%	92.9%	102%	104%
CC(O)c1nc2c(c(=O)n(C)c(=O)n2C)n1C (stereo unspecified)	109%	111%	110%	102%	90.2%	113%
CCC(C)CC(C)C(=O)c1c(O)ccn(OC)c1=O (stereo unspecified)	78.1%	73.6%	61.8%	74.3%	47.6%	102%
N#Cc1ccc(NC(=O)Nc2ccc(Oc3ccc(NC(=O)Nc4ccc(C#N)cc4)cc3)cc2)cc1	-15.5% (active)	35.6%	15.8%	20.5%	5.73% (active)	9.37% (active)
